# This is a sample that favours compounds with a hit; in the whole collection about 8% have one here.
# HCMV antiviral – qHTS Assay for inhibitors of the human cytomegalovirus (HCMV). HFF cells, HCMV-luciferase reporter, 72 h; hits give low values. activity change, negative = inhibition, % at 57.5 µM. 4.5% of 410,000 active. AID 1259415, 2018; in the data active = activity change below about -60%; inconclusive = no clear call, values can overlap the other calls; inactive = above about -39%; also: % is scaled to controls: 0 for no effect and ±100 for the full control effect
#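 Cell-based, HFFs, 1000 cells/well, 16 h 37C; cpds in DMSO + HCMV-luc, MOI 1 PFU/cell; 72 h 37C; OneGlo luminescence after 5 min RT; norm. to buffer vs Salinomycin 10uM.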
# HCV inh – qHTS Assay for Inhibitors of Hepatitis C Virus (HCV); AID 651820, 2012; 3.4% of 340,000 active; Potency, µM (highest dose often 41.8 µM), for inactives: top-dose activity change, negative = inhibition, hits mostly inhibitors; Huh7.5.1 HCVcc-Cre infection, luciferase reporter, 44 h; active = well fitted inhibition curve with a large enough effect; inconclusive = small, poorly fitted or top-dose-only effect, or another doubt; inactive = no such curve, though single readings can be large or run the other way; also: potency is read from the fitted curve at half-maximal effect; % is scaled to controls: 0 for no effect and ±100 for the full control effect
#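 Whole-lifecycle infectious HCVcc-Cre system; cells 1,000/well, compound then virus (~0.5 moi) added 4 h after plating, 44 h culture. Luciferase read 15 sec following 15 min substrate incubation, room temp.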
# FMDV antiviral – High Throughput Screening for Foot and Mouth Disease Virus Antivirals; FMDV antiviral cell-based qHTS; Potency, µM (titrated, usually from 57.9 µM), for the others: at the top dose activity change, negative = inhibition, most hits filed as inhibitors; 1.2% of 410,000 active; AID 1159524, 2015; calls by dose curve; tested in HEK293T cells; also: read-out not given here; potency is read from the fitted curve at half-maximal effect; % is scaled to controls: 0 for no effect and ±100 for the full control effect; nearly all actives have a fitted effect of over 45% in size
# Lassa entry inh – qHTS for Inhibitors of binding or entry into cells for Lassa Virus | Lassa virus pseudotype entry inhibition, cell reporter | AID 540256, 2011 | 1.2% of 300,000 active | Potency, µM (top dose mostly 37.9 µM), for the others: at the top dose activity change, negative = inhibition, most hits filed as inhibitors; calls by dose curve; tested in HEK293 cells; also: potency is read from the fitted curve at half-maximal effect; % is scaled to controls: 0 for no effect and ±100 for the full control effect; nearly all actives have a fitted effect of over 50% in size
# Marburg entry inh – qHTS for inhibitors of binding or entry into cells for Marburg Virus. Marburg virus pseudotyped entry inhibition, cell reporter. Potency, µM (top dose mostly 37.8 µM), for inactives: at the highest dose activity change, negative = inhibition, most hits filed as inhibitors. 1.8% of 300,000 active. AID 540276, 2011; calls by dose curve; tested in HEK293 cells; also: potency is read from the fitted curve at half-maximal effect; % is scaled to controls: 0 for no effect and ±100 for the full control effect
# SARS PLP yeast – qHTS of Yeast-based Assay for SARS-CoV PLP. S. cerevisiae expressing SARS-CoV PLpro, growth rescue. Potency, µM (top dose mostly 32.9 µM), without a hit: at the top dose activity, positive = growth rescue, usual class: activators. 0.19% of 330,000 active. AID 485353, 2010; calls by dose curve; also: potency is read from the fitted curve at half-maximal effect; 0% is about no effect; nearly all actives have a fitted effect of over 55% in size
# * = called active by the depositor; ? = inconclusive; / = no result given; [ ] = remark or other dose.
SMILES,HCMV antiviral,HCV inh,FMDV antiviral,Lassa entry inh,Marburg entry inh,SARS PLP yeast
CNC(=S)N/N=C/c1c(C(=O)OC)cnn1-c1ccc(F)cc1F,-13,-10%,?,-2%,-20%[46.1 µM],0%
CC1CC(Nc2ccccc2)c2ccccc2N1C(=O)c1ccco1 (centres undefined),-11,-25%,-13%,-18%,?,5%
COc1ccc2cc([C@H](C)C(=O)N(C)Cc3ccccc3N3CCCC3)ccc2c1,1,10µM*,-22%,?,?,-8%
CC1(C)Cc2c(sc3nc(N/N=C/c4ccccc4)[nH]c(=O)c23)CO1,?,0%,?,-1%,?,-3%
CCN(C)C(=O)C1=CN2CCN(Cc3ccccc3C(F)(F)F)C(=O)N=C2O1,14,/,/,/,/,/
COc1cccc(OC)c1C1=NCC(=O)Nc2c1oc1ccc(Br)cc21,-95*,?,0%,?,?,19%
O=C(CCN1N=C(c2ccccc2)CCC1=O)NCCc1ccc(Cl)cc1,?,/,-4%,8%[46.1 µM],/,/
COc1ccc(CCNS(=O)(=O)c2c(C)nc3scc(C)n3c2=O)cc1OC,40,1%,-22%,3%,-20%[46.1 µM],-7%
CNc1nc(Nc2ccc(C)cc2C)c2sccc2n1,-63*,/,?,/,/,/
NC(=O)c1ccsc1NC(=O)CCS(=O)(=O)c1ccc(F)cc1,-63*,?,?,9%[46.1 µM],-12%,6%
Cc1c(C(=O)N2CCCCCC2)c(S(=O)(=O)NCc2ccccc2)c(C)n1C,-14,/,49%,27%[46.1 µM],/,/
COc1ccc2cc(CN(CC3CCCO3)C(=O)Nc3ccccc3OC)c(=O)[nH]c2c1 (centres undefined),-26,?,-14%,/,?,-1%
Cc1sc(NC(=O)COc2ccccc2)c(C#N)c1C,-1,-22%,12%,-22%[46.1 µM],?,-3%
COc1ccc(Cn2cc(CN3CC(N4CCSCC4)CS3(=O)=O)nn2)cc1 (centres undefined),-100*,/,-14%,/,/,/
CCOC(=O)c1cc(C)sc1NC(=O)CSc1nccn1C,?,13µM*,0%,-12%,28%,-5%
CN1CCN(c2nc(Nc3cccc(C(F)(F)F)c3)nc(N3CCOCC3)n2)CC1,-18,?,27%,?,21µM*,-1%
CCOC(=O)c1cc(S(=O)(=O)NCc2ccc(OC)cc2)[nH]n1,59,/,9%,5%[46.1 µM],/,/
Cc1ccc(NC(=S)N/N=C2/CCCCc3ccccc32)cc1,22,-22%,24%,/,/,-3%
N#CCCN(C(=O)COC(=O)c1cc(S(=O)(=O)N2CCOCC2)ccc1Cl)c1ccc(F)cc1,-71*,-7%[8.37 µM],-20%,-18%,12%,-2%
CCCN(CCC)C(=O)C1CCN(c2cc(C)nc3c(-c4ccc(Cl)cc4)c(C)nn23)CC1,9,/,-23%,1%[46.1 µM],2%[46.1 µM],/
COc1ccc(C[C@H](N)C(=O)N[C@H]2[C@@H](O)[C@H](n3cnc4c(N(C)C)ncnc43)O[C@@H]2CO)cc1,-98*,0.32µM*,?,/,/,/
COc1ccc(CNC(=O)C(=O)NCCCn2ccnc2)cc1,-29,10%,-5%,-15%[46.1 µM],?,0%
Cc1cc2c(Nc3ccc(O)cc3)ncnc2s1,-69*,?,14%,-3%[46.1 µM],-2%[46.1 µM],4%
CCCCCCCn1c(=N)n(CC(O)c2ccco2)c2ccccc21 (centres undefined),-73*,8.9µM*,-16%,?,2.8µM*,0%
COc1ccc2c3c(n(C)c2c1)[C@@H](CO)N(C(=O)NC1CCCCC1)CC31CCN(C)CC1,-32,/,/,/,/,/
CCCS(=O)(=O)NC(=O)C1(C)CCCN(C(=O)C2(c3ccc(Cl)cc3)CCCC2)C1 (centres undefined),?,/,-16%,/,/,/
CCOC(=O)c1c(C)[nH]c(C(=O)OCC(=O)N2CCN(S(=O)(=O)c3ccc(C)cc3C)CC2)c1C,-29,14µM*,?,/,/,10%[6.58 µM]
CC(Oc1ccccc1)C(=O)N(CCC1=CCCCC1)c1c(N)n(Cc2ccccc2)c(=O)[nH]c1=O (centres undefined),23,-27%,-13%,?,?,-6%
